Reference: PubChem BioAssay AID2147 (National Center for Advancing Translational Sciences (NCATS), 2009)
“And” between values parts separate entries of the source, which are not always exact repeats. Equal values may be shown once. The campaign covered roughly 230,000 compounds. About 3,600 (1.6%) were called active. Not shown: some 15% with an inconclusive outcome. The call rests on the fitted dose curve; in most records, active means well fitted inhibition curve with a large enough effect (not every such curve was filed as active); inconclusive means small, poorly fitted or top-dose-only effect, or another doubt; inactive means no such curve, though single readings can be large or run the other way. The full list was thinned out, with actives kept by preference. Where a structure was tested more than once in an assay, its records may differ in their call.

What follows are molecules tested against Lysine-specific demethylase 4E (Homo sapiens) (UniProt B2RXH2) (assay: qHTS Assay for Inhibitors of Human Jumonji Domain Containing 2E (JMJD2E)). Details: JMJD2E catalytic domain, FDH-coupled NADH fluorescence (FDH is formaldehyde dehydrogenase); series mostly up to 57.1 µM.
Lysine-specific demethylase 4E (Homo sapiens), sequence (B2RXH2 1-337 limits assumed): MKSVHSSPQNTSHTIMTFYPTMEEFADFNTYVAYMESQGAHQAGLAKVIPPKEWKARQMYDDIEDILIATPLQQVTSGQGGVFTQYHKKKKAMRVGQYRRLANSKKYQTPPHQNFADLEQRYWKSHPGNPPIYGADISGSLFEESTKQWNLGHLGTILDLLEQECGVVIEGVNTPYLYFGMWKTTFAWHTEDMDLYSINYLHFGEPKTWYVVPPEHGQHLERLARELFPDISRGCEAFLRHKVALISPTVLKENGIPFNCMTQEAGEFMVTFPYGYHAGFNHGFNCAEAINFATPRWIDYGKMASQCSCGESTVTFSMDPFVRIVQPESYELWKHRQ
Further: nearly all actives have a fitted effect of over 50% in size.
Potency means the concentration at half of the fitted maximal effect.

Potency, active:
COCCN1C=C2C(=O)C(C)(OC(=O)C3CCCC3)C(=O)C=C2C=C1c1ccsc1 (stereo not given) 3.55 µM
CCCc1ccc(C(=O)[C@@H]2[C@@H](C(C)=O)N3c4ccc(F)cc4C=C[C@@H]3[C@@]23C(=O)Nc2ccccc23)cc1 14.1 µM
O=c1oc2c(CN3CCCCC3)c(O)ccc2c2c1CCCCC2 3.16 µM
Cc1nccn1CC(=O)N/N=C/c1ccc(O)c(O)c1 12.6 µM
Cc1cccc(-[n+]2c(-c3cccc(Br)c3)[nH]c3nc4ccccc4nc32)c1 25.1 µM

Potency, inactive and 25.1 µM (active):
COc1ccccc1OCCNCC(O)COc1cccc2[nH]c3ccccc3c12 (stereo not given)

Potency, inactive:
CC(=O)c1nnn(-c2ccc(Cl)cc2C#N)c1C
O=C1CCN(C(=S)NCCc2ccccc2)CC1
Cc1c(Cl)cccc1NC(=S)N(Cc1ccccc1)Cc1cccnc1
CCNc1nc(NCC)nc(N/N=C/c2ccc(O)c(OC)c2)n1
CCN(CC)S(=O)(=O)c1ccc(N2CCOCC2)c(NC(=O)C2COc3ccccc3O2)c1 (stereo not given)
S=C(NCCc1ccccc1)N1CCCCC1
COc1ccc(CCNC(=O)C(Sc2ccccn2)c2ccccc2)cc1OC (stereo not given)
Cc1cc(C)c(NC(=O)CS(=O)CC(=O)Nc2cccnc2)c(C)c1 (stereo not given)
Cc1coc(C)c1C(=O)CC1(O)C(=O)N(C)c2ccc(Cl)cc21 (stereo not given)
CC(C)NC[C@H](O)c1ccc2ccccc2c1
CCOc1ccccc1/C=c1\sc2nc(-c3ccco3)nn2c1=O
CS(=O)(=O)c1sc(C(=O)NC(=S)Nc2ccc(OC(F)(F)F)cc2)c2c1C=CCC2
O=C(CCS(=O)(=O)c1ccccc1Cl)Nc1ccc(S(=O)(=O)Nc2ncccn2)cc1
Cc1noc(COc2ccccc2OCC(O)CNC(C)(C)C)n1 (stereo not given)
CCN(CC)CCCN=C(N)N
COc1ccc2c(=O)cc(-c3ccccc3)oc2c1O
O=C(/C=C/c1ccc(Cl)c([N+](=O)[O-])c1)c1cccnc1
COc1ccc(CN2C(=O)C(C)S/C2=N/N=C/c2ccco2)cc1 (stereo not given)
O=C(O)Cc1csc(-c2cccc(Oc3ccccc3)c2)n1
Cc1cc(OCCCCOc2ccc(C#N)cc2)ccc1[N+](=O)[O-]
Cc1ccc(NC(=O)COc2ccc(-n3ccnc3)cc2)cc1Cl
O=C(CCCN1C(=O)/C(=C/c2ccco2)SC1=S)Nc1ccccc1
CCOC(=O)COc1cc(O)c2c(=O)cc(-c3ccccc3)oc2c1
O=C(CS(=O)(=O)c1ccc(C(F)(F)F)cn1)NNC(=O)c1ccccc1
